Each structure is given as a SMILES string. The whole screen tested about 360,000 compounds, of which about 3,600 (1%) were called active. This is one part of a sample in which actives are shown more often than they occur. A number with no mark means an inactive call.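 The calls were made as follows: active = compounds whose plate-normalised and pattern-corrected inhibition of the luciferase reporter signal at the single screening dose is 50% or more; inactive = the rest.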

Consider 22 compounds from PubChem BioAssay AID1347056 (Sanford-Burnham Center for Chemical Genomics, 2019).

This test can be described thus: inhibitors of TROY-driven NF-kB signaling, primary screen, Q293 LMP1-TROYcd cells, NF-kB luciferase, uHTS (AID 1347056). The settings on record: Q293 LMP1-TROYcd NF-kB luciferase reporter, 4 h; at 10 µM; stronger effect = higher value.
With `CC1CCN(c2ccc3c(c2)S(=O)(=O)c2cc(C(=O)O)ccc2C3=O)CC1`, the inhibition was -46.1%.
As to `COc1ccc(C2=NOC(C(=O)NCc3ccco3)C2)cc1OC` (configuration not stated), the inhibition is 14.5%.
On to `CC(C)c1ccc2c(c1)c(SC(C)(C)C)c(CC(C)(C)C(=O)O)n2Cc1ccc(Cl)cc1`, for which the inhibition is 65.6% (active).
As for `Cc1cccc(NC(=O)/C=C/c2ccc3c(c2)OCO3)n1`, the figure is -33.1%; as for `Cc1ccccc1C(=O)Nc1cccc(-c2nnc(SCC(=O)O)n2C)c1`, 18.5%; as for `Cc1nnc(SCCCCSc2nnc(C)c(=O)[nH]2)[nH]c1=O`, -7.01%.
With `CC(=O)Nc1ccc(C(=O)CSc2nc3ccc(C)cc3[nH]2)cc1`, the inhibition is -46.4%.
As to `CC1O[C@@H](OC2C(O)C(C)O[C@H](OC(=O)[C@]34CCC(C)(C)C[C@H]3C3=CCC5[C@@]6(C)CC(O)C(O[C@@H]7OC(CO)C(O)[C@@H](O)[C@@H]7O)[C@@](C)(C(=O)O)C6CC[C@@]5(C)[C@]3(CO)CC4)C2O[C@H]2OC(C)[C@@H](O[C@@H]3OCC(O[C@@H]4OC(CO)C(O)[C@H](O)C4O)[C@@H](O)[C@@H]3O)[C@H](O)C2O)C(O)C(O)C1O` (some centres not stated), the inhibition is 5%.
Regarding `CCNc1nc(NC(C)C)nc(N2CC(=O)N(CC(=O)OCC)C2=N)n1`, the inhibition is 19.4%.
As to `COc1ccc(-c2cc(C(F)(F)F)nc(S(C)(=O)=O)n2)cc1OC`, the inhibition is 55% (active).
For `CC(=O)Nc1ccc(/C(C)=N/NC(=O)CN(c2ccccc2Br)S(C)(=O)=O)cc1`, the inhibition is 8.85%.
On to `COc1ccc(/C=N/Nc2ncnc3sc4c(c23)CCCC4)cc1O`, for which the inhibition was 82.7% (active).
With `CCCCCCc1cc2cc(-c3nnc(-c4ccccc4)o3)c(=O)oc2cc1O` the figure was 61.6% (active); with `CCN1CCN(c2ccc(S(=O)(=O)N3CCCCC3)cc2NC(=O)Cc2c(Cl)cccc2Cl)CC1`, 4.53%; with `CC(=O)Nc1nc2c(s1)C(=O)NCC(C)(C)C2`, 16.5%.
`COC(=O)CNC(=O)c1ccc(OC2CCN(C(=O)C3CC3)CC2)cc1`: the inhibition is 2.78%.
Turning to `CC1O[C@H](OC2C(COC3OC(CO)C(O)[C@H](O)C3O)OC(OC3CC[C@]4(C)C(CC[C@@]5(C)[C@@H]4C=C[C@]46OC[C@@]7(CCC(C)(C)C[C@H]74)C(O)C[C@@]56C)C3(C)C)C(O)C2O)C(O)C(O)C1O` (some centres not stated), the inhibition was -9.36%.
`COC(=O)[C@@]1(Sc2ccc(C)cc2)CC(=O)N(c2cccc(SC)c2)[C@@H]1c1ccccc1`: the inhibition is -0.08%.
With `COc1ccc2c(c1)C(SCC(=O)NCc1ccccc1)CC(C)(C)O2` (configuration not stated), the inhibition was -9.24%.
On to `N#Cc1c(NC(=O)CCCl)sc2c1CCCCC2`, for which the inhibition was -37%.
`COc1ccc(-c2cc3c(c4c2ccn4C)C2CCC3C2)cn1` (configuration not stated): the inhibition is 8.35%.
Consider `COc1cc(SC)ccc1C(=O)Nc1nc(C)cs1`, for which the inhibition was 85.8% (active).
